Screening data (PubChem BioAssay)
Sampled rows, rich in hits. Any-hit rate of the full collection: about 4.1%.
PRMT1 inh: inhibitors of human PRMT1; recombinant PRMT1, activity-based probe fluorescence polarization; 370,000 tested, 1.3% active; inhibition, % at 2.79 µM; Q99873;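 active = inhibition above about 21% made by adding two undisclosed values, limit read from the data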
LEDGF integ inh: blocks HIV-1 LEDGF/p75-dependent DNA integration. TR-FRET IN-LEDGF/p75 DNA integration, Eu/Cy5. inhibition, % at 3.7 µM. 370,000 tested, 0.64% active. AID 743269;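 active = inhibition above the screen-wide mean plus 3 SD, cut at about 13% in these data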;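 note: signal is the Cy5 over europium emission ratio at 671 and 618 nm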
MBD2 DNA inh: blocks human MBD2 binding to methylated DNA; inhibition, % at 4.4 µM; 370,000 tested, 0.31% active; Q9UBB5; AID 686964; TR-FRET, MBD2 binding to methylated oligonucleotide; in the data active = inhibition above about 13%
Target sequence (Q9UBB5 whole entry, looked up): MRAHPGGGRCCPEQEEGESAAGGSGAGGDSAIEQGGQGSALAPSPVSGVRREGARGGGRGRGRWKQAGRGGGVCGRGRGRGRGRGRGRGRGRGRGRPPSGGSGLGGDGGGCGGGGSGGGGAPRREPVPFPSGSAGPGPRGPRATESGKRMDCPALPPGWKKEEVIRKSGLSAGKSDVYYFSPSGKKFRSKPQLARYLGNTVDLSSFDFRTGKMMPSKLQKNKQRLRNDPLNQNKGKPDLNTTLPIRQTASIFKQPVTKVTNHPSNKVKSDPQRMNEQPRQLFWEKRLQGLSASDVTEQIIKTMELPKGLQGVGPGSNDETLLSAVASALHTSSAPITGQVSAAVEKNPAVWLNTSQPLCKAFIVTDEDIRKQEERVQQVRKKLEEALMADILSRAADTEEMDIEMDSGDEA
UHRF1 binding: UHRF1 methyl-DNA binding inhibition; Q96T88; UHRF1 binding to methylated oligo, TR-FRET; inhibition, % at 4.4 µM; 370,000 tested, 0.75% active;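 note: UHRF1 SRA domain binding a hemimethylated CpG hairpin DNA probe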
ABHD5-PLIN5 inh: ABHD5-PLIN5 protein interaction inhibition; Q00G26+Q8WTS1; Split G. princeps luciferase complementation, luminescence, 4 h; AID 602281; 360,000 tested, 0.78% active; inhibition, % at 4 µM;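 active = inhibition above the mean inhibition across every tested compound plus 3 SD, cut at about 22% in these data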
rCAG binder: r(CAG) repeat RNA binding. TO-PRO-1 dye displacement fluorescence. inhibition, % at 3 µM. 370,000 tested, 1.3% active. AID 651821;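 active = inhibition above the plate cutoff, the mean of all test compounds on that plate plus 3 SD, cut at about 35% in these data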;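 note: higher means more dye released from RNA so lower well fluorescence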
ABHD5 PLIN5 conf: ABHD5-PLIN5 interaction inhibition, confirmed; shares compounds with ABHD5-PLIN5 inh; biochemical ABHD5-PLIN5 interaction, luminescence; inhibition, % at 4 µM; 2,200 tested, 67% active; AID 651612; in the data active = inhibition above about 23%
HNF4 split-luc: counter-screen for ABHD5-PLIN5 inhibitors: HNF4 split-luciferase | shares compounds with ABHD5-PLIN5 inh | HNF4 dimerization, luminescence, biochemical | inhibition, % at 4 µM | 2,200 tested, 77% active;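 active = mean inhibition across replicate wells exceeding the computed hit threshold, cut at about 13% in these data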;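 note: light from luciferase halves that rejoin when HNF4 fusion proteins dimerize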
rCAG bind conf: r(CAG) RNA repeat binding, confirmation; shares compounds with rCAG binder; TO-PRO-1 dye displacement fluorescence; inhibition, % at 3 µM; 4,300 tested, 70% active;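 active = inhibition above a per-plate cutoff, the mean inhibition of sample wells plus 3 SD, cut at about 35% in these data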;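 note: loss of TO-PRO-1 fluorescence as compound displaces dye from 1x1 AA loop RNA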
DNA CAG counter: disrupts DNA CAG TO-PRO-1 complex, flagging rCAG hits | shares compounds with rCAG binder | d(CAG) DNA oligo TO-PRO-1 dye displacement, fluorescence | inhibition, % at 3 µM | 4,300 tested, 94% active | AID 652068;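 active = inhibition above its plate's cutoff, the mean test-well inhibition plus 3 SD, cut at about 4.8% in these data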;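 note: hits displace the dye from DNA and so lower well fluorescence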
PRMT1 confirm: PRMT1 (human) inhibition, FP confirmation; shares compounds with PRMT1 inh; recombinant His-PRMT1, activity-based probe fluorescence polarization; inhibition, % at 2.79 µM; 3,300 tested, 42% active; AID 687036;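 active = mean inhibition across replicates above the hit cutoff derived for the earlier primary screen, cut at about 22% in these data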
UHRF1 DNA bind: inhibits human UHRF1 binding to methylated oligonucleotide, MBD2 counter-screen; TR-FRET; AID 720530; 1,000 tested, 25% active; shares compounds with MBD2 DNA inh; inhibition, % at 4.4 µM;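 note: UHRF1 SRA domain binding a labeled hemimethylated CpG hairpin DNA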
MBD2 DBD conf: confirmation of human MBD2-DBD methylated oligonucleotide binding inhibitors; shares compounds with MBD2 DNA inh; TR-FRET MBD2-DBD binding to methylated oligonucleotide; inhibition, % at 4.4 µM; 1,000 tested, 26% active; in the data active = inhibition above about 14%
IN multimer act: HIV-1 integrase multimerization activation, counter-screen | AID 1053131 | TR-FRET HIV-1 integrase multimerization, biochemical | activation, % at 7.7 µM | 2,000 tested, 17% active | shares compounds with LEDGF integ inh; in the data active = activation above about 8.9%
TR-FRET interf: counter-screen for LEDGF/p75 integration inhibitors: TR-FRET optical interference | AID 1053135 | 2,000 tested, under 10 active | TR-FRET optical interference counterscreen, HIV-1 IN multimerization | inhibition, % at 7.7 µM | shares compounds with LEDGF integ inh;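 active = inhibition above the mean over all tested compounds plus 3 SD, which no compound reached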
LEDGF integ conf: LEDGF/p75-dependent HIV-1 integration inhibition, confirmation; inhibition, % at 3.7 µM; TR-FRET LEDGF/p75-dependent HIV-1 integration, biochemical; 2,000 tested, 36% active; shares compounds with LEDGF integ inh; in the data active = inhibition above about 14%
Large screens that a line does not name were inactive (follow-up assays come after a bar, where shown). Cut-off read from the data, not from the text of the source, unless noted: active = inhibition above about 21%; inactive = the rest.

Cc1ccc(-n2nc3c(N4CCC(C(=O)NCCc5ccco5)CC4)nnc(C)c3c2C)cc1	MBD2 DNA inh 16, ABHD5-PLIN5 inh 30 | ABHD5 PLIN5 conf inactive | HNF4 split-luc inactive | UHRF1 DNA bind inactive | MBD2 DBD conf inactive
CCOc1cc(C(c2c(O)nc(SC)[nH]c2=O)c2c(O)nc(SC)[nH]c2=O)ccc1O	PRMT1 inh 49, ABHD5-PLIN5 inh 32 | ABHD5 PLIN5 conf 89 | HNF4 split-luc 77 | PRMT1 confirm 41
N#Cc1cccc(C(=O)Nc2ccc(S(=O)(=O)Nc3nccs3)cc2)c1	none
COc1ccccc1/C=C/C(=O)NCC(=O)N/N=C/c1ccccc1	none
O=C(C(=Cc1ccccc1)CN1CCCCC1)c1ccccc1	LEDGF integ inh 19, ABHD5-PLIN5 inh 47 | ABHD5 PLIN5 conf 77 | HNF4 split-luc 65 | IN multimer act inactive | TR-FRET interf inactive | LEDGF integ conf inactive
Cc1nnc(Sc2cc(NCCO)c([N+](=O)[O-])c3nonc23)s1	PRMT1 inh 85, ABHD5-PLIN5 inh 50 | ABHD5 PLIN5 conf 52 | HNF4 split-luc 114 | PRMT1 confirm 89
Cn1cnc([N+](=O)[O-])c1S(=O)(=O)Oc1ccccc1	MBD2 DNA inh 14, ABHD5-PLIN5 inh 62 | ABHD5 PLIN5 conf 75 | HNF4 split-luc 95 | UHRF1 DNA bind inactive | MBD2 DBD conf inactive
Cc1cc(-c2cc(NC(=O)Cc3c[nH]c4ccccc34)ccc2N(C)c2cccnc2)ccc1F	none (no result: ABHD5-PLIN5 inh)
COc1ccc(NC(=S)N(Cc2cccc(Br)c2)CC2CCC(C(=O)O)CC2)cc1 (configuration not stated)	none
Cc1ccc(Cn2nnc3c2-c2ccccc2S(=O)(=O)N(C2CC2)C3)cc1	none (no result: ABHD5-PLIN5 inh)
OC1CCN(Cc2nc(Cc3ccccc3Cl)no2)CC1	none
COC(=O)c1ccc(NC(=O)CCc2nnc3ccc(NCc4ccco4)nn23)cc1	MBD2 DNA inh 14, ABHD5-PLIN5 inh 57 | ABHD5 PLIN5 conf inactive | HNF4 split-luc 14 | UHRF1 DNA bind inactive | MBD2 DBD conf inactive
Cc1ccc(C(=O)Nc2nc(-c3ccco3)c(-c3ccco3)s2)o1	PRMT1 inh 38, LEDGF integ inh 85, MBD2 DNA inh 40, UHRF1 binding 88, ABHD5-PLIN5 inh 28, rCAG binder 73 | ABHD5 PLIN5 conf inactive | HNF4 split-luc 17 | rCAG bind conf inactive | DNA CAG counter 8.1 | PRMT1 confirm 29 | UHRF1 DNA bind inactive | MBD2 DBD conf inactive
Nc1c(C(=O)N2CCCCC2)sc2nc3c(cc12)CCCC3	none
O=C(O)COc1ccccc1/C=C1\C(=O)Nc2ccc(Br)cc21	ABHD5-PLIN5 inh 34.1, rCAG binder 43.1 | ABHD5 PLIN5 conf 41.6 | HNF4 split-luc 43.8 | rCAG bind conf inactive | DNA CAG counter 5.7
N#C/C(=C\c1ccc(N2CCOCC2)o1)c1nc2ccccc2[nH]1	PRMT1 inh 58, ABHD5-PLIN5 inh 24 | ABHD5 PLIN5 conf 29 | HNF4 split-luc 51 | PRMT1 confirm inactive
COc1cccc(/C=C/C(=O)c2ccc(NS(=O)(=O)c3ccc(C)cc3)cc2)c1	ABHD5-PLIN5 inh 32.1, rCAG binder 35.4 | ABHD5 PLIN5 conf 79.5 | HNF4 split-luc 61.4 | rCAG bind conf 62.0 | DNA CAG counter 20.8
Cc1nnc(Sc2cc(NCCCO)c([N+](=O)[O-])c3nonc23)s1	PRMT1 inh 91, ABHD5-PLIN5 inh 27 | ABHD5 PLIN5 conf 49 | HNF4 split-luc 111 | PRMT1 confirm 84
COc1ccc(OC)c(S(=O)(=O)CC(=O)c2cc3ccccc3oc2=O)c1	none (no result: ABHD5-PLIN5 inh)
O=S(=O)(c1ccc(F)cc1)N1CN(Cc2ccco2)c2nc3ccccc3nc21	PRMT1 inh 26.4, ABHD5-PLIN5 inh 23.5 | ABHD5 PLIN5 conf 28.0 | HNF4 split-luc 23.1 | PRMT1 confirm inactive
O=C1[C@@H](C2CCCCC2)[C@@H]2c3ccccc3C=NN2[C@@H]2c3ccccc3C=NN12	none (no result: ABHD5-PLIN5 inh)
COC(=O)c1ccc(CN2C(=O)[C@]3(OCCC=C[C@H]3C)c3cc(OC)ccc32)cc1	none (no result: ABHD5-PLIN5 inh)
CCCCCn1nnnc1C1(C)Cn2nccc2C(=O)N1Cc1ccco1 (configuration not stated)	none (no result: ABHD5-PLIN5 inh)
O=C1C(=Cc2cccn2-c2ccccc2)C(=O)c2ccccc21	none
Cc1ccc(S(=O)(=O)N(C(=O)c2ccco2)c2cc3sc(=O)oc3c3ccccc23)cc1	PRMT1 inh 83.7, ABHD5-PLIN5 inh 30.8, rCAG binder 87.7 | ABHD5 PLIN5 conf inactive | HNF4 split-luc 109.3 | rCAG bind conf 40.1 | DNA CAG counter 17.3
N#Cc1cccc(-c2ccccc2C(=O)NC2CCCCN(Cc3ccc(Cl)cc3)C2=O)c1 (configuration not stated)	none (no result: ABHD5-PLIN5 inh)
CCOC1=C2[C@H](c3ccccc3)N(S(=O)(=O)c3ccc(C)cc3)[C@H](C(C)C)[C@H]2C(C#N)(C#N)C(C#N)(C#N)C1	none (no result: ABHD5-PLIN5 inh)
COc1ccc(/C=C\c2nc(O)c([N+](=O)[O-])c(=O)[nH]2)cc1O	MBD2 DNA inh 39, ABHD5-PLIN5 inh 23 | ABHD5 PLIN5 conf 27 | HNF4 split-luc 30 | UHRF1 DNA bind inactive | MBD2 DBD conf inactive
